Sampled rows, rich in hits. Any-hit rate of the full collection: about 7.9%.
MARV entry inh – Marburg virus entry inhibition | Marburg virus pseudotyped entry inhibition, cell reporter | Potency, µM (doses to about 37.8 µM), for the others: top-dose activity change, negative = inhibition, actives largely listed as inhibitors | 300,000 tested, 1.8% active | AID 540276; calls by dose curve; tested in HEK293 cells; further: potency means the concentration at half of the fitted maximal effect
HCV inhibitor – inhibitors of hepatitis C virus infection | Huh7.5.1 HCVcc-Cre infection, luciferase reporter, 44 h | Potency, µM (titrated, usually from 41.8 µM), without a hit: at the highest dose activity change, negative = inhibition, actives largely listed as inhibitors | 340,000 tested, 3.4% active; active means well fitted inhibition curve with a large enough effect; inconclusive means small, poorly fitted or top-dose-only effect, or another doubt; inactive means no such curve, though single readings can be large or run the other way; further: potency means the concentration at half of the fitted maximal effect
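Cells seeded at 1,000/well and cultured 4 h, then compounds added followed by HCVcc-Cre virus (~0.5 moi). After 44 h further culture, luciferase substrate was added, plates held 15 min at room temperature, and luminescence read for 15 sec.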
Lassa entry inh – Lassa virus entry inhibition | 300,000 tested, 1.2% active | Potency, µM (top dose mostly 37.9 µM), for the others: top-dose activity change, negative = inhibition, hits mostly inhibitors | Lassa virus pseudotype entry inhibition, cell reporter; calls by dose curve; tested in HEK293 cells; further: potency means the concentration at half of the fitted maximal effect; nearly all actives have a fitted effect of over 50% in size
HCMV antiviral – human cytomegalovirus inhibition; HFF cells, HCMV-luciferase reporter, 72 h; hits give low values; activity change, negative = inhibition, % at 57.5 µM; 410,000 tested, 4.5% active; in the data active means activity change below about -60%; inconclusive means no clear call, values can overlap the other calls; inactive means above about -39%
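Screen run at 2 compound doses on HFFs infected with reporter HCMV, MOI 1 PFU/cell. Luciferase activity from cell lysates at 72 h post infection gave inhibition relative to buffer-only and Salinomycin wells.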
FMDV inh – foot and mouth disease virus antiviral activity; FMDV antiviral cell-based qHTS; Potency, µM (doses to about 57.9 µM), inactives show at the highest dose activity change, negative = inhibition, most hits filed as inhibitors; 410,000 tested, 1.2% active; calls by dose curve; tested in HEK293T cells; further: read-out not given here; potency means the concentration at half of the fitted maximal effect; nearly all actives have a fitted effect of over 45% in size
* marks the source's active call; other numbers are inactive results; ? = inconclusive; nt = no result shown; + = active, no number; [ ] = remark or other dose. On the % scale 0 is the no-effect control and ±100 the full control effect.

SMILES	MARV entry inh	HCV inhibitor	Lassa entry inh	HCMV antiviral	FMDV inh
COC(=O)CSc1nnc(CCc2ccccc2)n1C	9.2%	19.8%	6.8%	28.5	-4.4%
Cc1cc(C)n2nc(C(=O)N/N=C/c3cccc(Cl)c3)nc2n1	16.9%[46.1 µM]	5.4%	17.4%[46.1 µM]	-1.7	12.3%
CCOc1cc(CNCc2ccccc2)ccc1OCc1ccc(Cl)cc1	?	22.4µM*	?	-84.5*	?
COc1ccc(C(=O)NCC(c2ccc3c(c2)OCO3)N2CCN(c3ccc(F)cc3)CC2)cc1 (configuration not stated)	nt	nt	?	-1.7	?
Nc1ccccc1O	nt	-16.4%	nt	nt	-5.7%
Fc1ccc(-c2csc3ncnc(N4CCN(Cc5ccccc5)CC4)c23)cc1	2.2%	-14.6%	-0.9%	?	?
CN(C)C(CNC(=O)CCc1nc2sc3c(c2c(=O)[nH]1)CCCC3)c1ccccc1 (configuration not stated)	10µM*	?	-0.5%	-12.7	-22.1%
CCN(CC)CC1C(=O)N(c2ccc(OC)cc2)C1c1ccccc1 (configuration not stated)	8.91µM*	1.3%	?	-28.6	40.3%
CCc1ccc(-n2c(N3CCN(c4ccc(F)cc4)CC3)nc3ccccc3c2=O)cc1	?	nt	-28.5%[46.1 µM]	?	?
C/C(=N\NC(=O)c1nnn(-c2nonc2N)c1-c1ccccc1)c1ccccc1O	?	6.31µM*	?	-89.2*	28.8%
Cc1ccc(NCC(=O)N/N=C\c2ccc[nH]2)cc1	3.16µM*	14.1µM*	?	-29.1	20.6%
O=C(CNC(c1ccccc1)c1ccccc1)Nc1ccccc1-c1ccccc1	?	?	?	-70.5*	?
CNC(=O)COC(=O)c1ccccc1NC(=O)c1ccco1	nt	-9.8%	nt	-100.8*	-14.1%
CCOC(=O)/C(C#N)=N/Nc1ccc(S(=O)(=O)Nc2cc(OC)nc(OC)n2)cc1	nt	18.2%	nt	-4.3	3.7%
O=C(Nc1ccc(S(=O)(=O)N2CCc3ccccc32)cc1)c1ccc2c(c1)OCO2	-26.9%	?	27.4%[14.3 µM]	-84.8*	-22.9%
CC(C)CC1c2[nH]c3ccccc3c2CCN1CCCn1cccn1 (configuration not stated)	4.47µM*	-6.9%	11.2µM*	-12.0	-20.5%
COc1cc(Nc2cc3c(cn2)cc(-c2cccnc2)n3C)cc(C(F)(F)F)c1	nt	nt	nt	0.1	nt
O=C(O)CSc1nnc(NC(=O)c2ccc3c(c2)OCO3)s1	?	16.6%	8.91µM*	-6.1	?
COc1ccc(-c2noc(-c3ccccc3C(=O)Nc3cccnc3)n2)cc1	?	10µM*	-23.3%	9.8	?
CCC(C)(C)NC(=O)Nc1cc(Cl)ccc1OC	-11.7%	?	3.1%	-61.5*	1.8%
COC(=O)[C@@H]1C[C@]2(OC(=O)c3ccccc3)C=CC(=O)C[C@@H]2N1C(=O)OCc1ccccc1	?	?	7.31µM*	-97.7*	22.4µM*
CC(=NCC1CCNCC1)C1=C(O)CC(C)(C)CC1=O	0.4%	1.1%	-1.8%	-20.9	-2.9%
O=S(=O)(Nc1ccc2nc(C(F)(F)F)[nH]c2c1)c1ccccc1	-27.9%	?	?	?	nt
COCCCNC(=O)c1ccc2c(c1)CCN2S(C)(=O)=O	15.3%	-24.1%	20.9%	34.8	14.2%
COC(=O)c1cc2ccccn2c2c(C(=O)OC)c(C(=O)OC)cc1-2	?	?	-28.3%	46.2	?
SMILES	MARV entry inh	HCV inhibitor	Lassa entry inh	HCMV antiviral	FMDV inh
CCOc1ccc(NC(=O)Cn2nc(-c3ccncc3)ccc2=O)cc1	nt	nt	2.6%[46.1 µM]	4.1	-2.6%
COc1ccc(Nc2nc(NCC3CCCO3)nc(N)c2[N+](=O)[O-])cc1 (configuration not stated)	nt	?	nt	28.0	-22.5%
CCCS(=O)(=O)N1CCCC(C(=O)Oc2ccc(OC)cc2)C1 (configuration not stated)	-27.2%	1.0%	-5.7%	0.2	-2.7%
Fc1ccc(CN2CCN(c3ncnc4scc(-c5ccccc5)c34)CC2)cc1	nt	?	nt	-73.7*	?
COc1ccc(Cl)cc1C(=O)NCCN(C)C	0.9%	2.7%	8.9%	20.2	21.7%
COc1ccc(C)cc1NC(=O)C(Sc1nnc(Nc2cc(C)ccc2OC)s1)c1ccccc1 (configuration not stated)	?	10µM*	-0.6%	?	6.5%
Cc1cc(N2CCN(c3nc(-c4ccc([N+](=O)[O-])cc4)cs3)CC2)c2ccccc2n1	11.2µM*	6.31µM*	?	-23.2	?
CCC(C(=O)NCc1ccc(OC)c(OC)c1)n1nc(C)c2c(C)n(-c3ccc(C)cc3)nc2c1=O (configuration not stated)	nt	nt	?	-73.7*	?
CCN(CC)CCCNC(=O)c1c(O)c2ccccc2n(Cc2ccccc2)c1=O	14.1µM*	-19.8%	?	-19.2	-17.3%
CCc1ccc(/C=C2\SC(=S)N(CCCC(=O)Nc3ccccc3C(=O)O)C2=O)cc1	nt	1.4%	nt	+	0.0%
CCOc1cc(CNCCc2ccc(S(N)(=O)=O)cc2)ccc1OCc1ccccc1	6.51µM*	12.6µM*	?	?	?
Fc1cccc(NC(=S)NNc2c3ccccc3nc3ccccc23)c1	-28.5%[46.1 µM]	4.47µM*	?	16.2	?
COc1cc(/C=C/c2ccc3cccc([N+](=O)[O-])c3n2)ccc1OCC(=O)O	nt	8.2%	nt	-0.3	29.7%
COc1ccc(NC(=O)C#Cc2ccccc2)cc1OC	?	?	-8.6%[46.1 µM]	-88.1*	12.2%
O=C(c1cccc(S(=O)(=O)N2CCc3ccccc32)c1)N1CCN(CCO)CC1	?	-10.6%	6.3%[46.1 µM]	-13.5	13.7%
CCn1c(CN2c3ccccc3Sc3ccccc32)n[nH]c1=S	?	3.9%	-8.2%[46.1 µM]	-62.0*	-21.2%
COC(=O)[C@@H]1CCCN1Cc1ccc2c(c1)CN(Cc1cccn1-c1ccc(Cl)cn1)CCO2	nt	nt	nt	nt	-1.7%
Cc1nn(-c2ccccc2)c(C)c1/C=N/NC(=O)c1cc(C23CC4CC(CC(C4)C2)C3)[nH]n1	?	10µM*	?	1.6	?
COc1ccc(CCN2CCCC(CN(C)Cc3cc(OC)ccc3OC)C2)cc1 (configuration not stated)	nt	10µM*	nt	-9.4	-8.3%
COc1ccc(/C=C2/SC(=S)N(CCCC(=O)Nc3ccccc3C(=O)O)C2=O)cc1	7.94µM*	27.6%	2.82µM*	-34.0	8.91µM*
CC(=O)OC1(C(C)=O)CCC2C3CC4OC45CC(O)CCC5(C)C3CCC21C (configuration not stated)	?	18.3%	20.5%[46.1 µM]	-25.8	-22.9%
CCN(CC(=O)Nc1c(F)cccc1F)C(=O)Cc1csc(-c2ccc(OC)c(OC)c2)n1	15.9%	-9.6%	?	-2.2	8.3%
CCOC(=O)c1sc(NC(=O)CSc2nc3cccnc3n2C)nc1C	12.5%[46.1 µM]	-6.7%	-0.5%[46.1 µM]	-16.0	-6.5%
CC1CCCCN1S(=O)(=O)c1cccc2cccnc12 (configuration not stated)	nt	3.4%	nt	-22.0	1.4%
CCOC(=O)c1c(NC(=O)CSc2ncnc3ccccc23)sc(C(C)=O)c1C	-8.8%[46.1 µM]	11.2µM*	2.8%	0.7	25.1µM*
O=C(Nc1cccc(F)c1)N1CC[C@@]2(CCCN(C(=O)c3cccc(F)c3)C2)C1	nt	nt	nt	nt	-6.3%
